# Screening data: PubChem, National Center for Advancing Translational Sciences (NCATS)
# Many of the other results were omitted from the sample, so hits are more common in it than they were.
# Pf Dd2 inh = inhibitors of Plasmodium falciparum Dd2 growth; Potency, µM (doses to about 28.9 µM), inactives show at the highest dose activity, negative = inhibition, hits mostly inhibitors; P. falciparum Dd2 growth, SYBR Green, 72 h; 4.3% of 120,000 active; active means well fitted inhibition curve with a large enough effect;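 further: plate controls were DMSO vehicle for no effect and reference drug for full effect; nearly all actives have a fitted effect of over 65% in size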
#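 Infected erythrocytes (Dd2, 0.3% parasitemia, 2.5% hematocrit final) are added to compound in RPMI-1640/Albumax II medium, grown 72 h at 37C in low oxygen, then lysed with saponin/Triton-X containing SYBR Green and read by fluorescence.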
# * = called active by the depositor; i = inactive; [ ] = another dose, or the depositor's remark. Potency means the concentration at half of the fitted maximal effect.
SMILES,Pf Dd2 inh
CC(=O)NCCNC(=O)[C@@H]1Cc2cn(Cc3cc(C)on3)c3cccc(c23)[C@H](CC(C)C)N1,i
Cc1noc(C)c1-c1cnc(Nc2cc(F)cc(N3CCOCC3)c2)c2c1CCO2,-5.9%[44.1 µM]
CCOC(=O)N1CCc2c(sc3c2c(=O)n(-c2ccc(CC)cc2)c(=O)n3Cc2cccc(Cl)c2)C1,-25.9%
O[C@H]1CC[C@@H](Cc2cc(-c3ccccc3)on2)O[C@@H]1CNC1CCCCC1,4.47µM*
Cc1cc(C)cc(NC(=O)c2ccc3c(c2)N(C)C2CCCCCN2C3=O)c1 (configuration not stated),i
Cc1nn(-c2ccc(C(C)(C)C)cc2)c(C)c1[C@@H]1C=C[C@@H](NC(=O)NC(C)C)C1,10µM*
Fc1ccc(-c2ccc(CNCCSc3nnnn3-c3ccccc3)o2)cc1Cl,46.0%
Cc1ccc(-n2ncc(C(=O)NCCCN3CCN(C)CC3)c2C2CCN(C(=O)OC(C)(C)C)CC2)c(C)c1,i
COc1cc(OC)c(NC(=O)C(C)n2c(=O)cc(-c3ccccc3)c3c(C)nn(C)c32)cc1Cl (configuration not stated),10µM*
CCCn1c(C)cnc1CCNC(=O)CCC1CCCC1,2.51µM*
Cc1ccc(-c2nnc([C@H]3CCN(C(C)C)C3)o2)cc1,i
CCOC(=O)N1CCC(NC2CC(=O)N(CCc3ccc(OC)cc3)C2)CC1 (configuration not stated),i
O=C(CCC1CCCC1)N1CCN(C(=O)N2CC3CC(C2)[C@H]2CCCC(=O)N2C3)CC1 (some centres not stated),i
CCc1ccc(NC(=O)CCc2c(C)nc3nc(-c4cc(OC)cc(OC)c4)nn3c2C)cc1,i
COc1ccccc1OCCn1c(NC(=O)c2ccccc2Cl)nc2ccccc21,-9.4%
O=C(C[C@@H]1C[C@H]2O[C@H](CNCc3ccncc3F)[C@@H](O)[C@H]2O1)N1CCOCC1,-1.8%[44.1 µM]
COc1ccc(NC(=O)N2Cc3[nH]cnc3C[C@H]2c2nc(-c3ccc(OC)cc3)no2)cc1,i
COc1ccc(-c2nn(-c3ccccc3)cc2CN2CCCC(C)(O)C2)c(F)c1 (configuration not stated),i
Cc1cc(CN2CCC3(CC2)CCN(C(=O)c2ccco2)CC3CO)on1 (configuration not stated),0.9%
c1ccc(-c2ccc(CN3CCCC3)cc2)c(CN2CCOCC2)c1,8.91µM*
O=C1CCCCCN1C1CCN(Cc2ccc(OC(F)(F)F)cc2)CC1,i
Cc1cccc(NC(=O)CN2C(=O)NC3(CCS(=O)(=O)CC3)C2=O)c1,i
O=C(N1CCCC(c2nn[nH]n2)C1)C1(c2ccccc2)CC1 (configuration not stated),-5.8%
CCCCNC(=O)C1CCN(Cc2nc(-c3ccc(OC)c(OC)c3)oc2C)CC1,-4.2%
Cc1ccc(NC(=O)c2sc3nc(-c4cc5ccccc5oc4=O)[nH]c(=O)c3c2C)c(C)c1,25.1%
SMILES,Pf Dd2 inh
CCCOc1ccc(C2c3c(-c4ccccc4O)n[nH]c3C(=O)N2CCc2ccccc2)cc1OCC (configuration not stated),4.47µM*
CCCc1noc(-c2ccn3c(CNC(=O)c4ccccc4OC)nnc3c2)n1,-10.3%
O=C(CCC1CCN(S(=O)(=O)c2ccccc2)CC1)NCc1ccco1,-16.5%
CC(C)CC(=O)Nc1ccc2c(c1)CCC(=O)N2CC(C)C,i
O=C(Nc1cccc(Cl)c1)C1CCN(c2cc(C(F)(F)F)ncn2)CC1,-25.4%
Cc1ccc(-c2nnn3c2nc(N2CCC(C)CC2)c2ccccc23)cc1,-11.1%
Cc1cnc(C(=O)N[C@@H]2CCC[C@@H]2C(=O)NCc2ccc(C)c(C)c2)cn1,-18.3%
Cc1ccc(-c2ccc3nnc(CNC(=O)c4ccccc4F)n3n2)cc1C,-14.0%
COc1ccc(CN2Cc3[nH]cnc3C[C@H]2C(=O)N(C)Cc2ccccc2)c2ccccc12,5.62µM*
Cn1cc(-c2cc3c(ccn3Cc3ccncc3)c(N3CCOCC3)n2)cn1,38.6%[44.1 µM]
Cc1ccc(-n2ncc(C(=O)NCc3cccs3)c2C2CCN(C(=O)OC(C)(C)C)CC2)cc1,i
OC[C@@H]1CNC[C@H]1C1CCN(Cc2ccco2)CC1,11.1%
O=C(Nc1ccccc1)N1Cc2[nH]cnc2C[C@H]1c1nc(-c2ccccc2)no1,i
CCn1cnnc1CC1CCN(C(=O)C2CCCCC2)C1 (configuration not stated),13.6%
CC(c1cccs1)N(C)Cc1cccc(C(F)(F)F)c1 (configuration not stated),16.0%[44.1 µM]
O=C(c1cc(-c2cccc(C(F)(F)F)c2)c2nncn2n1)N1CCOCC1,15.3%
CN(C)c1nccnc1OC1CCN(C(=O)CC2CCCC2)C1 (configuration not stated),-8.7%
O=C1NC(=NC2CCCCC2)C2(CCN(Cc3ccccc3)CC2)N1c1cc(F)cc(F)c1,59.6%
COc1ccc(CNC(=O)c2cc(-c3ccc(C)cc3)nc3n[nH]c(-c4ccc(Br)cc4)c23)cc1,73.7%
CO[C@H]1[C@H](NC(=O)Cc2ccccc2)c2ccccc2C12CCNCC2,-5.5%
CCCCOC(=O)c1ccc(Nc2nnc(-n3nc(C)cc3C)c3ccccc23)cc1,-10.1%
Cn1nccc1C(=O)N[C@@H]1CN(Cc2ccccc2)C[C@H]1CO,12.6µM*
CCOC(=O)C1CCN(c2cc3c(cc2NC(=O)c2ccc(OC)c(OC)c2)n(C)c(=O)n3C)CC1,8.91µM*
O=C1N(C2CCNCC2)C(c2ccccc2)C12CCCCC2 (configuration not stated),i
Cc1cn2nc(C(=O)NCc3cccc(C(F)(F)F)c3)cc2c(=O)[nH]1,-18.7%
SMILES,Pf Dd2 inh
COc1cc(NC(=O)N[C@H]2CO[C@H]3[C@@H]2OC[C@@H]3Nc2nccc(C(C)(C)C)n2)cc(OC)c1,i
CCN(CC)S(=O)(=O)c1ccc2c(c1)N(CC(=O)Nc1ccc(F)cc1)C(=O)CO2,19.2%
CC(=O)NCc1ccc(-c2cc(NC3CCCC3)nc3[nH]ccc23)nc1,-24.1%
O=C(NCc1cccs1)c1cc(-c2cccc(C(F)(F)F)c2)c2nncn2n1,2µM*
O=C(N1C[C@@H](CO)[C@H](c2nc(C3CC3)no2)C1)C1(c2ccccc2)CC1,23.1%
O=C(NCc1cccnc1)C1CCc2nnc(-c3ccc(Cl)nc3)n21 (configuration not stated),12.3%
CC(C)c1ccc(NC(=O)CSC2=Nc3ccccc3C3=NC(CCC(=O)NC4CCCCC4)C(=O)N23)cc1 (configuration not stated),86.0%
Cc1ccc(S(=O)(=O)NC[C@H]2OC[C@@H](NC3CCNCC3)[C@@H]2O)cc1,25.4%
COc1ccc(NC(=O)Cn2c(C)cc3nc4n(c(=O)c32)CCCCC4)cc1OC,-6.4%
CCCNC(=O)N1CCc2cc(OC)c(OC)cc2C1CNC(=O)c1ccccc1C (configuration not stated),8.91µM*
